This passage reports log fold change Tl+ flux results from PubChem BioAssay.

Values without a mark were called inactive. Active and inactive are the calls of the source.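 The calls were made as follows: active = thallium flux through the channel raised or lowered by more than 3 SD from vehicle-only wells, actives on both sides; inactive = the rest.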

Common to all, as to experiment: modulators of BK channel variants, profiling panel, selectivity assay, cell-based, U2OS BacMam, thallium flux, beta subunits (AID 1259406);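 also: initial slope of Thallos dye fluorescence rise after thallium is added; log ratio against the mean of 0.3% DMSO vehicle wells on the same plate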
In one experiment the test system is F380Y. Conditions: at 30 µM.
The next experiment relates to F380Y/beta1. The conditions noted are these: at 30 µM.
In another experiment the test system is F380Y/beta2Delta. Conditions: at 30 µM.
Another experiment deals with F380Y/beta4. The conditions noted are these: at 30 µM.
Experiment [1] concerns the target Calcium-activated potassium channel subunit alpha-1 (Homo sapiens) + Leucine-rich repeat-containing protein 26 (Homo sapiens) (UniProt Q12791+Q2I0M4). The conditions noted are these: F380Y/Slo1WT/gamma1, at 30 µM.
In another experiment the test system is R275C. The conditions noted are these: at 30 µM.
The next experiment has as its system R275C/beta1. Conditions: at 30 µM.
In a further experiment the test system is R275C/beta2Delta. Conditions: at 30 µM.
The test system of the next experiment is R275C/beta4. Conditions: at 30 µM.
For a further experiment, the system named is R275C/Slo1WT/beta2. The conditions noted are these: at 30 µM.

Chain of Calcium-activated potassium channel subunit alpha-1 (Homo sapiens) + Leucine-rich repeat-containing protein 26 (Homo sapiens) (Q2I0M4 whole entry, looked up, one chain of several): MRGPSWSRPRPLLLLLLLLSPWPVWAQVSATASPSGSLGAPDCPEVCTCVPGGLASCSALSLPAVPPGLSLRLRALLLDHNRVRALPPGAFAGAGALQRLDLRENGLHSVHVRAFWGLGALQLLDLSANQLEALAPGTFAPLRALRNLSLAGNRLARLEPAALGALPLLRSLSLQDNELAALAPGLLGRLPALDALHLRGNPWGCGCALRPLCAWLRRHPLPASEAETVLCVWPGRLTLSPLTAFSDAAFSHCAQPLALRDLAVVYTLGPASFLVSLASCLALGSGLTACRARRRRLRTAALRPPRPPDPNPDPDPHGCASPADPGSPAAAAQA

As for `NS(=O)(=O)c1cc(C(=O)O)c(NCc2ccco2)cc1Cl`, the log fold change Tl+ flux is -0.0179 in the experiment with F380Y; -0.0049 with F380Y/beta1; -0.0211 with F380Y/beta2Delta; 0.0269 in the experiment on F380Y/beta4; -0.028 in experiment [1]; -0.0468 with R275C. Moreover, the log fold change Tl+ flux with R275C/beta1 is -0.0154; with R275C/beta2Delta, -0.0184; in the experiment on R275C/beta4 it was 0.000317; in the experiment with R275C/Slo1WT/beta2, 0.0743.
Take `O=C(O)CCNC(=O)c1ccc(N=Nc2ccc(O)c(C(=O)O)c2)cc1`: the log fold change Tl+ flux in the experiment with F380Y was -0.00418; in the experiment on F380Y/beta1 it was -0.0255; in the experiment on F380Y/beta2Delta, -0.00246; with F380Y/beta4 it was 0.0201; in experiment [1] it was 0; in the experiment with R275C, -0.0367. Besides, the log fold change Tl+ flux was 0.0608 in the experiment on R275C/beta1, 0.0174 with R275C/beta2Delta, 0.00146 with R275C/beta4 and 0.0188 in the experiment on R275C/Slo1WT/beta2.
With `Brc1c(NC2=NCCN2)ccc2nccnc12`, the log fold change Tl+ flux with F380Y was -0.0564; in the experiment on F380Y/beta1, 0.00839; with F380Y/beta2Delta, -0.06; with F380Y/beta4, -0.0578; in experiment [1] it was -0.0163; with R275C it was -0.0123. The log fold change Tl+ flux with R275C/beta1 is 0.0524; in the experiment on R275C/beta2Delta, -0.0061; in the experiment on R275C/beta4, 0.0292; with R275C/Slo1WT/beta2 it was 0.0556.
In the case of `COc1cc2c(cc1OC)C(=O)C(CC1CCN(Cc3ccccc3)CC1)C2` (stereo not given), the log fold change Tl+ flux in the experiment on F380Y is 0.0206; in the experiment with F380Y/beta1 it was -0.0145; with F380Y/beta2Delta it was 0.0718; with F380Y/beta4 it was 0.0262; in experiment [1], -0.0241; in the experiment on R275C, -0.0742. In addition, the log fold change Tl+ flux with R275C/beta1 is 0.0129; with R275C/beta2Delta it was -0.0194; with R275C/beta4, 0.00155; in the experiment on R275C/Slo1WT/beta2, 0.0243.
For `COc1cc(OC)c(C(=O)CCCN2CCCC2)c(OC)c1`, the log fold change Tl+ flux in the experiment with F380Y is -0.00984; in the experiment on F380Y/beta1, -0.00851; with F380Y/beta2Delta, -0.00493; with F380Y/beta4 it was -0.0142; in [1], 0.0079; in the experiment with R275C it was 0.0465. For the same molecule, the log fold change Tl+ flux in the experiment with R275C/beta1 was 0.0151; with R275C/beta2Delta, 0.0392; in the experiment on R275C/beta4, 0.0301; with R275C/Slo1WT/beta2, 0.0326.
Take `CCN1CCCC1CNC(=O)c1cc(S(=O)(=O)CC)c(N)cc1OC` (stereo not given): the log fold change Tl+ flux in the experiment with F380Y is 0.00396; in the experiment with F380Y/beta1, 0.016; in the experiment with F380Y/beta2Delta, 0.0211; in the experiment on F380Y/beta4 it was 0.00308; in experiment [1], -0.0597; in the experiment on R275C, -0.0334. In addition, the log fold change Tl+ flux was 0.00406 in the experiment with R275C/beta1, -0.0411 in the experiment with R275C/beta2Delta, -0.0037 with R275C/beta4 and 0.0112 with R275C/Slo1WT/beta2.
With `CCN(CC)CCNC(=O)c1cc(Cl)c(N)cc1OC`, the log fold change Tl+ flux with F380Y is -0.00476; in the experiment with F380Y/beta1, -0.00572; in the experiment with F380Y/beta2Delta, -0.0588; with F380Y/beta4 it was -0.0267; in experiment [1], 0.0156; in the experiment on R275C, 0.0337. For the same molecule, the log fold change Tl+ flux is -0.0145 with R275C/beta1, -0.0122 in the experiment with R275C/beta2Delta, -0.0991 in the experiment on R275C/beta4 and -0.0439 in the experiment with R275C/Slo1WT/beta2.
With `CC(C)(C(=O)c1cccnc1)c1cccnc1`, the log fold change Tl+ flux in the experiment on F380Y is -0.0599; in the experiment on F380Y/beta1, 0.0309; with F380Y/beta2Delta, -0.0492; in the experiment on F380Y/beta4 it was -0.00737; in experiment [1] it was -0.0176; in the experiment with R275C it was -0.0634. In addition, the log fold change Tl+ flux in the experiment with R275C/beta1 is 0.0377; in the experiment on R275C/beta2Delta, -0.0241; in the experiment on R275C/beta4, 0.0328; in the experiment with R275C/Slo1WT/beta2, 0.0667.
In the case of `COC1=C(OC)C(=O)C(CCCCCCCCCCO)=C(C)C1=O`, the log fold change Tl+ flux with F380Y was -0.163 (active); in the experiment on F380Y/beta1, 0.138 (active); with F380Y/beta2Delta it was -0.557 (active); with F380Y/beta4, -0.388 (active); in [1] it was -0.413 (active); in the experiment on R275C, -0.199 (active). The log fold change Tl+ flux in the experiment with R275C/beta1 is -0.0599; in the experiment with R275C/beta2Delta it was -0.151 (active); with R275C/beta4, -0.0932 (active); in the experiment on R275C/Slo1WT/beta2, -0.0534.
On to `CN(C)CC/C=C1/c2ccccc2COc2ccc(CC(=O)O)cc21`, for which the log fold change Tl+ flux is 0.0275 with F380Y; 0.0119 in the experiment with F380Y/beta1; 0.053 in the experiment with F380Y/beta2Delta; 0.0784 in the experiment with F380Y/beta4; 0.00396 in [1]; -0.0501 in the experiment with R275C. Further, the log fold change Tl+ flux in the experiment with R275C/beta1 was 0.0368; in the experiment on R275C/beta2Delta, 0.00503; with R275C/beta4, 0.0335; with R275C/Slo1WT/beta2 it was 0.0239.
In the case of `CC(C(=O)O)c1ccc(CC2CCCC2=O)cc1` (stereo not given), the log fold change Tl+ flux is -0.0107 in the experiment with F380Y; -0.0699 in the experiment with F380Y/beta1; -0.0349 in the experiment on F380Y/beta2Delta; -0.0649 in the experiment on F380Y/beta4; -0.0398 in experiment [1]; -0.0259 with R275C. Further, the log fold change Tl+ flux is 0.00328 with R275C/beta1, 0.0267 in the experiment with R275C/beta2Delta, -0.000172 in the experiment with R275C/beta4 and 0.00782 with R275C/Slo1WT/beta2.
As for `N#Cc1ccc(C(c2ccc(C#N)cc2)n2cncn2)cc1`, the log fold change Tl+ flux with F380Y is -0.0169; in the experiment on F380Y/beta1, 0.0204; in the experiment on F380Y/beta2Delta, 0.0563; in the experiment with F380Y/beta4, 0.0185; in experiment [1], 0.0131; in the experiment with R275C it was -0.0506. Also, the log fold change Tl+ flux in the experiment on R275C/beta1 was -0.0148; in the experiment on R275C/beta2Delta it was -0.0137; in the experiment on R275C/beta4 it was -0.0251; in the experiment with R275C/Slo1WT/beta2 it was 0.00776.
